Laboratory results published in the supplement of paper PMC12669032.

What was measured:
Test in all cases: growth AUC relative to DMSO control (median of replicates) (fraction); higher = more growth (less inhibition), active = hit call of the paper
Settings in all cases: 20 µM; 24 h;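 active = AUC reduced over 20% with Padj below 0.05 in at least 2 of 3 replicates; inactive = otherwise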
Akkermansia muciniphila = tested on: Akkermansia muciniphila
Summary of the method: (§1)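 Starting at OD600 0.05, gut bacterial monocultures in mGAM were grown anaerobically at 37 °C with 20 µM compound (1% DMSO) under pierced gas-permeable seals. OD600 was read every hour for 24 h, and the lowest OD of each curve was set to 0. Area under the growth curve was normalised to the plate median of solvent-only wells, or to row and column medians on the industrial chemical plate, and the median of three biological replicates grown on separate days is given.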

Bacteroides caccae = tested on: Bacteroides caccae
Summary of the method: as §1

Bacteroides clarus = tested on: Bacteroides clarus
Summary of the method: as §1

Bacteroides dorei = tested on: Bacteroides dorei
Summary of the method: as §1

Bacteroides stercoris = tested on: Bacteroides stercoris
Summary of the method: as §1

[1] = tested on: Bacteroides thetaiotaomicron
Summary of the method: as §1

Bacteroides uniformis = tested on: Bacteroides uniformis
Summary of the method: as §1

[2] = tested on: Bifidobacterium longum subsp. longum
Summary of the method: as §1

Clostridium difficile = tested on: Clostridium difficile
Summary of the method: as §1

Collinsella aerofaciens = tested on: Collinsella aerofaciens
Summary of the method: as §1

Coprococcus comes = tested on: Coprococcus comes
Summary of the method: as §1

Escherichia coli ED1a = tested on: Escherichia coli ED1a
Summary of the method: as §1

Escherichia coli IAI1 = tested on: Escherichia coli IAI1
Summary of the method: as §1

Eubacterium rectale = tested on: Eubacterium rectale
Summary of the method: as §1

[3] = tested on: Fusobacterium nucleatum subsp. animalis
Summary of the method: as §1

Lactobacillus gasseri = tested on: Lactobacillus gasseri
Summary of the method: as §1

Lactobacillus paracasei = tested on: Lactobacillus paracasei
Summary of the method: as §1

Odoribacter splanchnicus = tested on: Odoribacter splanchnicus
Summary of the method: as §1

[4] = tested on: Parabacteroides distasonis
Summary of the method: as §1

Parabacteroides merdae = tested on: Parabacteroides merdae
Summary of the method: as §1

Measured: growth AUC

COP(=S)(OC)Oc1ccc([N+](=O)[O-])cc1
inactive: Akkermansia muciniphila 1.18 | Bacteroides caccae 0.898 | Bacteroides clarus 1.03 | Bacteroides dorei 0.888 | Bacteroides stercoris 1.04 | [1] 0.975 | Bacteroides uniformis 0.96 | [2] 1.03 | Clostridium difficile 1.02 | Collinsella aerofaciens 0.955 | Coprococcus comes 0.992 | Escherichia coli ED1a 0.999 | Escherichia coli IAI1 1 | Eubacterium rectale 1.13 | [3] 1.13 | Lactobacillus gasseri 0.915 | Lactobacillus paracasei 0.989 | Odoribacter splanchnicus 0.771 | [4] 0.93 | Parabacteroides merdae 0.964

CN/C(=N\[N+](=O)[O-])NCc1cnc(Cl)s1
inactive: Akkermansia muciniphila 0.906 | Bacteroides caccae 0.93 | Bacteroides clarus 1.02 | Bacteroides dorei 1.03 | Bacteroides stercoris 1.17 | [1] 1 | Bacteroides uniformis 1 | [2] 1.03 | Clostridium difficile 0.979 | Collinsella aerofaciens 0.988 | Coprococcus comes 1.01 | Escherichia coli ED1a 1.02 | Escherichia coli IAI1 1 | Eubacterium rectale 1.07 | [3] 1.09 | Lactobacillus gasseri 0.959 | Lactobacillus paracasei 1 | Odoribacter splanchnicus 1.02 | [4] 0.965 | Parabacteroides merdae 0.975

COP(=O)(OC)O/C(=C\Cl)c1ccc(Cl)cc1Cl
inactive: Akkermansia muciniphila 1.11 | Bacteroides caccae 0.975 | Bacteroides clarus 1.02 | Bacteroides dorei 1.03 | Bacteroides stercoris 1.02 | [1] 0.969 | Bacteroides uniformis 1.01 | [2] 1.02 | Clostridium difficile 0.97 | Collinsella aerofaciens 0.997 | Coprococcus comes 1.06 | Escherichia coli ED1a 1.01 | Escherichia coli IAI1 1 | Eubacterium rectale 1.09 | [3] 1.09 | Lactobacillus gasseri 0.97 | Lactobacillus paracasei 1.02 | Odoribacter splanchnicus 1.02 | [4] 0.957 | Parabacteroides merdae 1.01

O=c1oc2ccccc2c(O)c1C1CCCc2ccccc21 (stereo not given)
active: [1] 0.796 | Bacteroides uniformis 0.701
inactive: Akkermansia muciniphila 1.15 | Bacteroides caccae 0.938 | Bacteroides clarus 0.916 | Bacteroides dorei 0.926 | Bacteroides stercoris 1.09 | [2] 1.09 | Clostridium difficile 1.02 | Collinsella aerofaciens 1 | Coprococcus comes 0.966 | Escherichia coli ED1a 1.04 | Escherichia coli IAI1 1.04 | Eubacterium rectale 1.08 | [3] 1.05 | Lactobacillus gasseri 1 | Lactobacillus paracasei 0.894 | Odoribacter splanchnicus 0.959 | [4] 0.805 | Parabacteroides merdae 0.994

CC1(C)C(C=C(Cl)Cl)C1C(=O)OC(C#N)c1cccc(Oc2ccccc2)c1 (stereo not given)
inactive: Akkermansia muciniphila 1.06 | Bacteroides caccae 0.942 | Bacteroides clarus 1.03 | Bacteroides dorei 1.02 | Bacteroides stercoris 1.24 | [1] 0.963 | Bacteroides uniformis 1.01 | [2] 0.926 | Clostridium difficile 0.986 | Collinsella aerofaciens 0.966 | Coprococcus comes 0.945 | Escherichia coli ED1a 1.01 | Escherichia coli IAI1 0.98 | Eubacterium rectale 1.05 | [3] 1.05 | Lactobacillus gasseri 0.776 | Lactobacillus paracasei 0.951 | Odoribacter splanchnicus 1.07 | [4] 0.98 | Parabacteroides merdae 1.02

Nc1nc(N)nc(Cl)n1
inactive: Akkermansia muciniphila 1.01 | Bacteroides caccae 1.05 | Bacteroides clarus 1.02 | Bacteroides dorei 1.01 | Bacteroides stercoris 1.16 | [1] 1.01 | Bacteroides uniformis 1.02 | [2] 1.01 | Clostridium difficile 1.03 | Collinsella aerofaciens 0.992 | Coprococcus comes 1.02 | Escherichia coli ED1a 1.04 | Escherichia coli IAI1 1.01 | Eubacterium rectale 0.971 | [3] 1.08 | Lactobacillus gasseri 1.02 | Lactobacillus paracasei 0.991 | Odoribacter splanchnicus 1 | [4] 1.01 | Parabacteroides merdae 1.02

CCC(C)(c1ccc(O)cc1)c1ccc(O)cc1
inactive: Akkermansia muciniphila 0.984 | Bacteroides caccae 0.989 | Bacteroides clarus 0.925 | Bacteroides dorei 0.967 | Bacteroides stercoris 0.927 | [1] 0.973 | Bacteroides uniformis 0.991 | [2] 1.02 | Clostridium difficile 0.997 | Collinsella aerofaciens 1 | Coprococcus comes 1.01 | Escherichia coli ED1a 1 | Escherichia coli IAI1 1.01 | Eubacterium rectale 0.882 | [3] 1.04 | Lactobacillus gasseri 1 | Lactobacillus paracasei 0.989 | Odoribacter splanchnicus 0.872 | [4] 0.743 | Parabacteroides merdae 0.968

O=P(OC(CCl)CCl)(OC(CCl)CCl)OC(CCl)CCl
active: [4] 0.5
inactive: Akkermansia muciniphila 1.09 | Bacteroides caccae 0.845 | Bacteroides clarus 0.999 | Bacteroides dorei 0.87 | Bacteroides stercoris 1.3 | [1] 0.947 | Bacteroides uniformis 0.868 | [2] 1.05 | Clostridium difficile 0.9 | Collinsella aerofaciens 0.948 | Coprococcus comes 0.89 | Escherichia coli ED1a 1.01 | Escherichia coli IAI1 1 | Eubacterium rectale 1.07 | [3] 1.11 | Lactobacillus gasseri 0.905 | Lactobacillus paracasei 1.03 | Odoribacter splanchnicus 0.613 | Parabacteroides merdae 0.911

O=C1CCc2cccc3c2N1CC3
inactive: Akkermansia muciniphila 1.04 | Bacteroides caccae 0.874 | Bacteroides clarus 0.964 | Bacteroides dorei 0.974 | Bacteroides stercoris 1.14 | [1] 0.883 | Bacteroides uniformis 0.98 | [2] 1.03 | Clostridium difficile 1.03 | Collinsella aerofaciens 0.954 | Coprococcus comes 1.03 | Escherichia coli ED1a 1 | Escherichia coli IAI1 0.966 | Eubacterium rectale 1.06 | [3] 1.08 | Lactobacillus gasseri 0.889 | Lactobacillus paracasei 0.983 | Odoribacter splanchnicus 1.04 | [4] 1.03 | Parabacteroides merdae 0.971

COC(=O)C(C)N(C(=O)Cc1ccccc1)c1c(C)cccc1C (stereo not given)
inactive: Akkermansia muciniphila 0.959 | Bacteroides caccae 0.985 | Bacteroides clarus 0.957 | Bacteroides dorei 0.99 | Bacteroides stercoris 0.954 | [1] 0.956 | Bacteroides uniformis 0.878 | [2] 1.02 | Clostridium difficile 0.977 | Collinsella aerofaciens 1.02 | Coprococcus comes 0.967 | Escherichia coli ED1a 0.995 | Escherichia coli IAI1 0.972 | Eubacterium rectale 0.916 | [3] 0.917 | Lactobacillus gasseri 0.888 | Lactobacillus paracasei 0.98 | Odoribacter splanchnicus 0.96 | [4] 0.985 | Parabacteroides merdae 0.944

Clc1ccc(C(c2ccc(Cl)cc2)C(Cl)Cl)cc1
active: Bacteroides stercoris 0.662
inactive: Akkermansia muciniphila 1.03 | Bacteroides caccae 0.927 | Bacteroides clarus 0.899 | Bacteroides dorei 0.888 | [1] 0.933 | Bacteroides uniformis 0.984 | [2] 1.06 | Clostridium difficile 1.03 | Collinsella aerofaciens 0.873 | Coprococcus comes 1.01 | Escherichia coli ED1a 1.02 | Escherichia coli IAI1 0.984 | Eubacterium rectale 1.01 | [3] 1.07 | Lactobacillus gasseri 0.956 | Lactobacillus paracasei 0.994 | Odoribacter splanchnicus 0.951 | [4] 1.02 | Parabacteroides merdae 0.918

CCOC(=O)C(O)(c1ccc(Cl)cc1)c1ccc(Cl)cc1
inactive: Akkermansia muciniphila 0.996 | Bacteroides caccae 0.872 | Bacteroides dorei 0.951 | [1] 0.874 | Bacteroides uniformis 0.991 | [2] 0.997 | Clostridium difficile 1.04 | Collinsella aerofaciens 0.978 | Coprococcus comes 0.953 | Escherichia coli ED1a 1.03 | Escherichia coli IAI1 0.968 | Eubacterium rectale 1.02 | [3] 0.879 | Lactobacillus gasseri 1.03 | Lactobacillus paracasei 0.979 | Odoribacter splanchnicus 0.992 | [4] 0.823 | Parabacteroides merdae 0.92
active: Bacteroides clarus 0.78 | Bacteroides stercoris 0.376

CC(C)N(C)S(=O)(=O)NC(=O)c1cc(-n2c(=O)cc(C(F)(F)F)n(C)c2=O)c(F)cc1Cl
inactive: Akkermansia muciniphila 0.916 | Bacteroides caccae 1.02 | Bacteroides clarus 0.989 | Bacteroides dorei 1 | Bacteroides stercoris 1.09 | [1] 0.951 | Bacteroides uniformis 0.94 | [2] 1 | Clostridium difficile 0.976 | Collinsella aerofaciens 1.04 | Coprococcus comes 1.03 | Escherichia coli ED1a 1.02 | Escherichia coli IAI1 1 | Eubacterium rectale 1.01 | [3] 0.98 | Lactobacillus gasseri 1.02 | Lactobacillus paracasei 1.04 | Odoribacter splanchnicus 0.99 | [4] 1.08 | Parabacteroides merdae 1

COCc1c(F)c(F)c(COC(=O)C2C(C=C(C)C)C2(C)C)c(F)c1F (stereo not given)
inactive: Akkermansia muciniphila 0.976 | Bacteroides caccae 0.953 | Bacteroides clarus 0.943 | Bacteroides dorei 0.991 | Bacteroides stercoris 1.17 | [1] 0.98 | Bacteroides uniformis 0.972 | [2] 1.01 | Clostridium difficile 1.02 | Collinsella aerofaciens 1.03 | Coprococcus comes 0.979 | Escherichia coli ED1a 1.01 | Escherichia coli IAI1 1.02 | Eubacterium rectale 0.906 | [3] 1.04 | Lactobacillus gasseri 0.873 | Lactobacillus paracasei 0.978 | Odoribacter splanchnicus 1.05 | [4] 1.03 | Parabacteroides merdae 1.02

O=C(O)c1nc(Cl)ccc1Cl
inactive: Akkermansia muciniphila 1.11 | Bacteroides caccae 1.01 | Bacteroides clarus 1.02 | Bacteroides dorei 1.03 | Bacteroides stercoris 1.11 | [1] 0.993 | Bacteroides uniformis 1.01 | [2] 1.03 | Clostridium difficile 0.975 | Collinsella aerofaciens 0.982 | Coprococcus comes 1.03 | Escherichia coli ED1a 0.995 | Escherichia coli IAI1 1.01 | Eubacterium rectale 0.952 | [3] 0.998 | Lactobacillus gasseri 1.09 | Lactobacillus paracasei 1.03 | Odoribacter splanchnicus 1.01 | [4] 1.03 | Parabacteroides merdae 1.03

CC(C)[C@H](C(=O)O[C@H](C#N)c1cccc(Oc2ccccc2)c1)c1ccc(Cl)cc1
inactive: Akkermansia muciniphila 1.1 | Bacteroides caccae 0.99 | Bacteroides clarus 0.979 | Bacteroides dorei 1.04 | Bacteroides stercoris 0.778 | [1] 1.01 | Bacteroides uniformis 1.02 | [2] 0.917 | Clostridium difficile 1 | Collinsella aerofaciens 0.921 | Coprococcus comes 0.973 | Escherichia coli ED1a 0.962 | Escherichia coli IAI1 0.959 | Eubacterium rectale 0.934 | [3] 0.954 | Lactobacillus gasseri 0.901 | Lactobacillus paracasei 1.01 | Odoribacter splanchnicus 1.09 | [4] 0.923 | Parabacteroides merdae 1.01
